Most compounds without a hit are left out; they make up all but 1.7% or so of the library.
Fh CTSL1 inh: Fasciola hepatica cathepsin L1 inhibitors, primary screen, counter-screen for PFM18AAP inhibitor project, biochemical, QFRET, fluorogenic peptide substrate; recombinant F. hepatica cathepsin L1, Z-Leu-Arg-MCA fluorescence; inhibition, % at 5.96 µM; hit rate 0.49% among 300,000; AID 1906, 2009;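 active = inhibition above the mean of all tested compounds plus 3 SD, set per screening campaign, cut at about 17% in these data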;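 note: 0% = plate median of test compound wells and 100% = 1 µM Z-Phe-Ala-diazomethylketone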
LANA-H2A inh: blockers of LANA interaction with H2A/H2B – biochemical, FP readout, HTS, primary screen. Protein LANA1 (Human herpesvirus 8 type P (isolate GK18)), Q9QR71. cell-free LANA-H2A/H2B peptide, fluorescence polarization. inhibition, % (test concentration not listed). hit rate 0.6% among 320,000; in the data active = inhibition mostly above about 10%, no sharp cut-off; inactive = mostly below about 6.7%
HDAC3 inh: HDAC3 deacetylase inhibitors, primary screen, biochemical, fluorescence, cell-free homogeneous | inhibition, % at 8.3 µM | AID 2718, 2010 | recombinant HDAC3, fluorogenic peptide/trypsin coupled | hit rate 0.15% among 320,000; in the data active = inhibition above about 26%, passing the limit was not always enough
m5-HT2A agonist: mouse Htr2a agonists via beta-arrestin recruitment, primary screen, cell-based, luminescence; activation, % at 7.6 µM; CHO-K1 mHTR2A beta-arrestin complementation; percent of 30 µM serotonin response; 5-hydroxytryptamine receptor 2A (Mus musculus), P35363; hit rate 0.66% among 360,000;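 active = activation above a run cutoff, the mean activation of all tested compounds plus 3 SD, cut at about 14% in these data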;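 note: 0% = plate median of compound wells and 100% = 30 µM serotonin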
Target sequence (P35363 whole entry, looked up): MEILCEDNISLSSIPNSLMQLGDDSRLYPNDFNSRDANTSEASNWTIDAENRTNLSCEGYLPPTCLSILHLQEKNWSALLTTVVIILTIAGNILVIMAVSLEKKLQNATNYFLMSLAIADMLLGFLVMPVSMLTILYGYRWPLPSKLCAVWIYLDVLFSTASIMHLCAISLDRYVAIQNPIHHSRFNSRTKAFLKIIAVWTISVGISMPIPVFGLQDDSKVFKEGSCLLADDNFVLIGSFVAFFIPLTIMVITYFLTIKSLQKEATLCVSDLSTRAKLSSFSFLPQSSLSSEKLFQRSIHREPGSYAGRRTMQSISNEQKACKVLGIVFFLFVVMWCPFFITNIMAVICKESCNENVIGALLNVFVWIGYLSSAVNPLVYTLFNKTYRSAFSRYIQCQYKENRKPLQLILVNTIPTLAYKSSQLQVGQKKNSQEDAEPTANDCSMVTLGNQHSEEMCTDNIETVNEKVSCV
OPRM1 ag: OPRM1 agonists via beta-arrestin recruitment, confirmation, counter-screen for mouse HTR2A agonist project, cell-based, luminescence, single concentration. U2OS OPRM1 beta-arrestin PathHunter; DMSO 0%, DAMGO 9.3 µM 100%. activation, % at 9.3 µM. shares compounds with m5-HT2A agonist. AID 624380, 2012. hit rate 5.3% among 2,300;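 active = mean activation above the mean of DMSO-only wells plus 3 SD, cut at about 0.5% in these data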
m5-HT2A ag conf: mouse HTR2A agonists, beta-arrestin recruitment, confirmation, cell-based, luminescence, CHO-K1 PathHunter, triplicate; shares compounds with m5-HT2A agonist; DMSO 0%, 30 µM serotonin 100%; activation, % at 7.6 µM; hit rate 19% among 2,300; AID 624381, 2012;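 active = mean activation across triplicates above the hit threshold derived in the original primary screen, cut at about 15% in these data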
An asterisk follows results filed as active.

`CNCCc1ccc(O)c(O)c1` gave Fh CTSL1 inh 0.1, LANA-H2A inh 3.0, HDAC3 inh -9.2, m5-HT2A agonist 27.7*, OPRM1 ag -0.5 and m5-HT2A ag conf 161.2*.
O=C(/C=C/c1ccccc1)c1c(O)n(CCc2ccccc2)c(=O)[nH]c1=O was read as Fh CTSL1 inh 11.1, LANA-H2A inh 3.5, HDAC3 inh 4.1, m5-HT2A agonist 15.5*, OPRM1 ag -0.6 and m5-HT2A ag conf 1.3.
O=C(CCNC(=O)N1C[C@H]2C[C@@H](C1)c1cccc(=O)n1C2)Nc1cccc(Cl)c1 was read as Fh CTSL1 inh -0.7, LANA-H2A inh 4.2, HDAC3 inh 0.2 and m5-HT2A agonist 3.3.
Screening Clc1cccc(N2CCNCC2)c1 returned Fh CTSL1 inh 7.5, LANA-H2A inh 0.7, HDAC3 inh -6.2, m5-HT2A agonist 24.7*, OPRM1 ag -0.7 and m5-HT2A ag conf 6.7.
For CC(NCc1ccccc1Cl)C(O)c1ccccc1 (centres undefined) the results were Fh CTSL1 inh 0.0, LANA-H2A inh 2.0, HDAC3 inh -7.4 and m5-HT2A agonist -2.2.
Screening Cc1ccc(CC(=O)N2CCN(Cc3ccccc3)CC2)cc1 returned Fh CTSL1 inh 5.4, LANA-H2A inh -4.0, HDAC3 inh -0.4 and m5-HT2A agonist 3.9.
`CCCCCCCSc1cc(OC)c(CCNC)cc1OC` gave Fh CTSL1 inh 0.4, LANA-H2A inh 2.2, HDAC3 inh 9.1, m5-HT2A agonist 46.3*, OPRM1 ag 0.4 and m5-HT2A ag conf 16.6*.
OCC(Cl)CCl (centres undefined) was read as LANA-H2A inh -3.0, HDAC3 inh 7.6 and m5-HT2A agonist 0.1.
Screening CCC(C)N1CCN(C(=O)Cc2ccccc2)CC1 (centres undefined) returned Fh CTSL1 inh -2.2, LANA-H2A inh 3.1, HDAC3 inh -7.7, m5-HT2A agonist 20.1*, OPRM1 ag -0.4 and m5-HT2A ag conf 3.5.
For COP(=O)(OC)C(NC(=O)/C=C/c1ccccc1)C(Cl)(Cl)Cl (centres undefined) the results were Fh CTSL1 inh -2.5, LANA-H2A inh -0.6, HDAC3 inh 3.9, m5-HT2A agonist 18.6*, OPRM1 ag -0.6 and m5-HT2A ag conf -2.2.
O=C(c1c[nH]cc1-c1ccccc1)c1cccc2ccccc12 was read as Fh CTSL1 inh 8.5, LANA-H2A inh 2.0, HDAC3 inh 8.1, m5-HT2A agonist 20.4*, OPRM1 ag -0.3 and m5-HT2A ag conf 6.3.
Screening CC(NCc1ccc(Cl)c(Cl)c1)C(O)c1ccccc1 (centres undefined) returned Fh CTSL1 inh -0.2, LANA-H2A inh 0.2, HDAC3 inh -0.9, m5-HT2A agonist 15.5*, OPRM1 ag -0.1 and m5-HT2A ag conf -4.3.
CC(C)N1CCOC(c2ccc(O)c(O)c2)C1 (centres undefined) was read as m5-HT2A agonist 34.7*, OPRM1 ag -0.7 and m5-HT2A ag conf 112.9*.
For COC(=O)C1=C(c2ccc(F)cc2OCc2ccccc2)C[C@@H]2CC[C@H]1N2C(=O)NCCN1CCOCC1 the results were LANA-H2A inh -2.0, HDAC3 inh -0.7 and m5-HT2A agonist -8.4.
`CC1=C[C@@H]2c3cccc4[nH]cc(c34)C[C@H]2N(C)C1` gave Fh CTSL1 inh 3.1, LANA-H2A inh 2.1, HDAC3 inh -10.0, m5-HT2A agonist 27.9*, OPRM1 ag 0.8* and m5-HT2A ag conf 143.8*.
O=C(/C=C/c1ccc2c(c1)OCO2)c1c(O)n(CCc2ccccc2)c(=O)[nH]c1=O was read as Fh CTSL1 inh 1.6, LANA-H2A inh 9.8, HDAC3 inh 0.8 and m5-HT2A agonist 5.0.
`CCCCCSc1cc(OC)c(CCNC)cc1OC` gave Fh CTSL1 inh 0.5, m5-HT2A agonist 15.5*, OPRM1 ag -0.2 and m5-HT2A ag conf 5.9.
C[C@@H]1CN([C@H](C)CO)C(=O)CCCn2cc(nn2)CO[C@H]1CN(C)C(=O)Oc1ccc2ccccc2c1 was read as m5-HT2A agonist -0.4.
For CC(=O)OC(C)(C)/C=C/C(=O)[C@](C)(O)[C@H]1[C@H](O)C[C@@]2(C)[C@@H]3CC=C4[C@H](C[C@H](O)C(=O)C4(C)C)[C@]3(C)C(=O)C[C@]12C the results were m5-HT2A agonist 13.9.
Cc1cc(O)c2c(C)c(CC(=O)N3C[C@H]4C[C@@H](C3)c3cccc(=O)n3C4)c(=O)oc2c1 was read as Fh CTSL1 inh 0.5, LANA-H2A inh -7.1, HDAC3 inh 4.7, m5-HT2A agonist 18.7*, OPRM1 ag -0.7 and m5-HT2A ag conf -3.2.
Cc1cc(OC(=O)N(C)C)nc(SCc2c(Cl)cccc2Cl)n1 was read as Fh CTSL1 inh 4.6, LANA-H2A inh -1.9, HDAC3 inh 1.0 and m5-HT2A agonist 2.4.
For CC(=O)OC(C)(C)/C=C/C(=O)C(C)(O)C1[C@H](O)C[C@@]2(C)C3CC=C4C(CC[C@@H](O)C4(C)C)[C@]3(CO)C(=O)C[C@]12C (some centres undefined) the results were Fh CTSL1 inh -1.1, LANA-H2A inh -2.3, HDAC3 inh -2.6, m5-HT2A agonist 25.2*, OPRM1 ag -0.1 and m5-HT2A ag conf 3.7.
For CCOP(=S)(OCC)SCCSCC the results were LANA-H2A inh 3.2, HDAC3 inh 1.0 and m5-HT2A agonist -1.2.
CCOc1cccc(CNCCc2c(C)[nH]c3ccc(OC(F)(F)F)cc23)c1O was read as Fh CTSL1 inh -8.5, LANA-H2A inh -1.6, HDAC3 inh -0.3, m5-HT2A agonist 26.8*, OPRM1 ag 1.2* and m5-HT2A ag conf 22.4*.
O=C(NC1CCCCC1)N1C[C@H]2C[C@@H](C1)c1cccc(=O)n1C2 was read as Fh CTSL1 inh -2.8, LANA-H2A inh 1.7, HDAC3 inh 3.8 and m5-HT2A agonist 12.9.
Screening O=C(Cc1ccc(Br)cc1)N1CCN(Cc2ccccc2)CC1 returned Fh CTSL1 inh -2.6, LANA-H2A inh 3.3, HDAC3 inh -7.6, m5-HT2A agonist 21.4*, OPRM1 ag -0.8 and m5-HT2A ag conf 3.7.
`CCOC(=O)c1c(C)n(C(C)C)c2ccc(OC(=O)c3ccc(N4C(=O)CCC4=O)cc3)cc12` gave Fh CTSL1 inh 6.4, LANA-H2A inh -2.0, HDAC3 inh 2.0, m5-HT2A agonist 16.1*, OPRM1 ag 0.4 and m5-HT2A ag conf 2.9.
CN1C(=O)NC(=O)[C@]2(Cc3ccccc3N3CCN(c4ccccc4)CC32)C1=O (some centres undefined) was read as Fh CTSL1 inh -2.4, LANA-H2A inh -0.4, HDAC3 inh -1.9, m5-HT2A agonist 16.6*, OPRM1 ag -0.2 and m5-HT2A ag conf 8.2.
